Entries with a potency or affinity are not part of this list. Calls of active or inactive are those of the source. The rule behind the calls is not given here.

The assay can be described thus: mammalian cell viability reduction – secondary assay, cytotoxicity control for West Nile virus antiviral project, dose response (AID 1650). The following applies: Mammalian host cell viability, cytotoxicity counter-screen; series mostly up to 20 µM. On the technique in general: Counterscreens check selectivity or assay interference.
`O=c1c2ccccc2nc(/C=C/c2ccccc2O)n1-c1ccccc1O`: the result was inactive.

For the compound `CN(C)CCN(CC1CCCN(Cc2ccccc2F)C1)C(=O)Cc1ccc(F)c(F)c1` (centres undefined), the result was inactive.

`CC(C)c1oc(=O)cc2c1[C@@H](O)[C@H]1OC(=O)[C@@]3(C)C[C@@H](O)[C@@H](O)[C@@]2(C)C13` (some centres undefined): the call was inactive.

On to `c1ccc2c(c1)Sc1ccccc1N2CC1CN2CCC1CC2` (centres undefined), for which the outcome was inactive.

In the case of `CCN(CC)c1nc2c(C)cccn2c(=O)c1C=C1C(=O)NC(=O)NC1=O`, the result was inactive.

Turning to `CC(C)c1oc(=O)cc2c1[C@@H](O)[C@H]1OC(=O)[C@@]3(C)CC[C@@H](O)[C@@]2(C)C13` (some centres undefined), the compound was called inactive.

In the case of `O=C(N/N=C/c1c(O)n(CCc2ccccc2)c(=O)[nH]c1=O)c1ccccc1O`, the call was inactive.

Turning to `O=C1/C(=C\c2ccccc2)C2OCC=C3CN4CCC56c7ccccc7N1C5C2C3CC46` (centres undefined), the call was inactive.

Turning to `Cc1ccc2c(c1)[C@@H]1CN(C)CC[C@@H]1N2C(=O)Nc1cccc(C(F)(F)F)c1`, the compound was classed as inactive.

Values taken from PubChem BioAssay AID1650 (Southern Research Specialized Biocontainment Screening …, 2009).
